From PubChem BioAssay (NCATS)
Inconclusive results are not listed. Active and inactive are the calls of the source. Unless noted, the call rests on the fitted dose curve; in most records, active means well fitted curve in the direction sought with a large enough effect; inconclusive means small, poorly fitted or top-dose-only effect, or another doubt; inactive means no such curve, though single readings can be large; an effect the other way counts as inactive or inconclusive.

Columns and labels:
NIH3T3 = experiment: qHTS assay to identify novel small-molecules to repurpose for Merkel cell carcinoma treatment (AID 1296009); details: MCC and control cell lines, CellTiter-Glo viability, 72 h; at 44.8 µM (top of the series) unless noted; further: nearly all actives have a fitted effect of over 60% in size; further: potency means the concentration at half of the fitted maximal effect; on activity change, negative = cytotoxicity: on the % scale 0 is the no-effect control and ±100 the full control effect
Outline: (§1)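 After compound transfer in DMSO, plates were kept 72 hr at 37 degree celsius. Luminescent ATP signal from CellTiter-Glo served as viability measure, normalized against DMSO and no-cell controls.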

C33A = experiment: Primary qHTS to identify gynecologic anti-cancer compounds using libraries of approved drugs and bioactive compounds (AID 1345084); details: Gynecologic cancer cell panel viability, ATPlite luminescence, 48 h; series mostly up to 57.5 µM; further: on the % scale 0 is the no-effect control and ±100 the full control effect; nearly all actives have a fitted effect of over 55% in size
Outline: (§2)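 Measured: luminescence after ATPlite addition (15 min, RT). Exposure: 48 h, 37 C, 5% CO2.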

CASKI = experiment: as above; details: Gynecologic cancer cell panel viability, ATPlite luminescence, 48 h; series mostly up to 57.5 µM
Outline: as §2

Es-2 = experiment: as above; details: Gynecologic cancer cell panel viability, ATPlite luminescence, 48 h; series mostly up to 57.5 µM
Outline: as §2

HeLa = experiment: as above; details: Gynecologic cancer cell panel viability, ATPlite luminescence, 48 h; series mostly up to 57.5 µM
Outline: as §2

Hek293T = experiment: as above; details: Gynecologic cancer cell panel viability, ATPlite luminescence, 48 h, control line for the selectivity index; series mostly up to 57.5 µM
Outline: as §2

JEG-3 = experiment: as above; details: Gynecologic cancer cell panel viability, ATPlite luminescence, 48 h; series mostly up to 57.5 µM
Outline: as §2

OV90 = experiment: as above; details: Gynecologic cancer cell panel viability, ATPlite luminescence, 48 h; series mostly up to 57.5 µM
Outline: as §2

PA-1 = experiment: as above; details: Gynecologic cancer cell panel viability, ATPlite luminescence, 48 h; series mostly up to 57.5 µM
Outline: as §2

Tov-21-G = experiment: as above; details: Gynecologic cancer cell panel viability, ATPlite luminescence, 48 h; series mostly up to 57.5 µM
Outline: as §2

Tov112D = experiment: as above; details: Gynecologic cancer cell panel viability, ATPlite luminescence, 48 h; series mostly up to 57.5 µM
Outline: as §2

CAOV3 = experiment: as above; details: Gynecologic cancer cell panel viability, ATPlite luminescence, 48 h; series mostly up to 57.5 µM
Outline: as §2

SKOV3 = experiment: as above; details: Gynecologic cancer cell panel viability, ATPlite luminescence, 48 h; series mostly up to 57.5 µM
Outline: as §2

UISO = experiment: qHTS assay to identify novel small-molecules to repurpose for Merkel cell carcinoma treatment (AID 1296009); details: MCC and control cell lines, CellTiter-Glo viability, 72 h; series mostly up to 46 µM; further: nearly all actives have a fitted effect of over 60% in size; further: potency means the concentration at half of the fitted maximal effect; on activity change, negative = cytotoxicity: on the % scale 0 is the no-effect control and ±100 the full control effect
Outline: as §1

WaGa = experiment: as above; details: MCC and control cell lines, CellTiter-Glo viability, 72 h; series mostly up to 46 µM
Outline: as §1

astro = experiment: Drug repurposing screens with cells derived from glioblastoma tumor samples (AID 1345199); details: viability, ATP luminescence, 48 h; series mostly up to 91.6 µM; further: on the % scale 0 is the no-effect control and ±100 the full control effect; nearly all actives have a fitted effect of over 40% in size
Outline: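 Four patient lines of CD133+ GBM neurospheres were screened at several concentrations; hits were retested in those lines plus three slower-growing GBM lines, using 48-hour treatment and ATP-based viability.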

[1] = molecular target: Nuclear receptor subfamily 1 group I member 2 (Rattus norvegicus) (UniProt Q9R1A7); experiment: qHTS assay for small molecule activators of the rat pregnane X receptor (rPXR) signaling pathway (AID 651751; call rule not given here; further: 0% is about no effect); details: rPXR reporter cells, luciferase (One-Glo), 24 h
[2] = qHTS assay for small molecule activators of the human pregnane X receptor (PXR) signaling pathway (AID 720659; call rule not given here; further: 0% is about no effect)

Nuclear receptor subfamily 1 group I member 2 (Rattus norvegicus), sequence (Q9R1A7 whole entry, looked up): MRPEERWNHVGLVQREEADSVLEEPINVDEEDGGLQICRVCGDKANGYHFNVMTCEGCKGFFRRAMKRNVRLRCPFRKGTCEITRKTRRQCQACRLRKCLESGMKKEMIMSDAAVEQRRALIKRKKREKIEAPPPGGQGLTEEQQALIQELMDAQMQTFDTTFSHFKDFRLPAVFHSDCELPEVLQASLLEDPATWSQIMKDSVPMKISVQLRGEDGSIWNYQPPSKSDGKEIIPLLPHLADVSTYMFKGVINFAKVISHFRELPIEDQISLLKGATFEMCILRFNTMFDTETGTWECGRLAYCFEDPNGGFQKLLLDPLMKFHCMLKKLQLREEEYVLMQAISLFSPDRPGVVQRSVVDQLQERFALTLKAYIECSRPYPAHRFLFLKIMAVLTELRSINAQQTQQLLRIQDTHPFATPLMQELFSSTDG

CN(C)CC1CCOC1(c1ccccc1)c1ccccc1 (centres undefined)
inactive: outcome (NIH3T3) inactive [at 17.4 µM] | Potency (C33A) | Potency (CASKI) | Potency (Es-2) | Potency (HeLa) | Potency (Hek293T) | Potency (JEG-3) | Potency (OV90) | Potency (PA-1) | Potency (Tov-21-G) | Potency (Tov112D)

CC12CCC(OC3OC(CO)C(O)C(OC4OC(CO)C(O)C(O)C4O)C3O)CC1=CCC1C2CCC2(C)/C(=C3/COC(=O)C3)CCC12O (centres undefined)
inactive: Potency (C33A) | Potency (CAOV3) | Potency (CASKI) | Potency (Es-2) | Potency (HeLa) | Potency (Hek293T) | Potency (JEG-3) | Potency (OV90) | Potency (PA-1) | Potency (SKOV3) | Potency (Tov-21-G)

O=C(OC1C=C(CO)C2C(OC3OC(CO)C(O)C(O)C3O)OC=CC12)c1ccc(O)cc1 (centres undefined)
inactive: outcome (NIH3T3) inactive [at 17.4 µM] | Potency (C33A) | Potency (CASKI) | Potency (Es-2) | Potency (HeLa) | Potency (Hek293T) | Potency (JEG-3) | Potency (OV90) | Potency (PA-1) | Potency (SKOV3) | Potency (Tov-21-G) | Potency (Tov112D)

CO/N=C(/C(=O)N[C@@H]1C(=O)N2C(C(=O)O)=C(Cn3ccc(=N)n3CCO)CS[C@H]12)c1csc(N)n1
inactive: outcome (NIH3T3) | Potency (C33A) | Potency (CASKI) | Potency (Es-2) | Potency (HeLa) | Potency (Hek293T) | Potency (JEG-3) | Potency (OV90) | Potency (PA-1) | Potency (SKOV3) | Potency (Tov-21-G) | Potency (Tov112D)

O=C1CCC(=O)N(O)CCCCCNC(=O)CCC(=O)N(O)CCOCCNC(=O)CCC(=O)N(O)CCCCCN1
inactive: outcome (NIH3T3) inactive [at 17.4 µM] | Potency (C33A) | Potency (CASKI) | Potency (Es-2) | Potency (HeLa) | Potency (Hek293T) | Potency (JEG-3) | Potency (OV90) | Potency (PA-1) | Potency (SKOV3) | Potency (Tov-21-G) | Potency (Tov112D)

C[C@@H]1C(=O)O[C@H](C)[C@H]1CC(=O)[C@](C)(O)[C@H]1CC[C@@]2(O)C3=CC(=O)[C@@H]4C[C@@H](O)[C@@H](O)C[C@]4(C)C3CC[C@]12C (some centres undefined)
inactive: Potency (C33A) | Potency (CAOV3) | Potency (CASKI) | Potency (Es-2) | Potency (HeLa) | Potency (Hek293T) | Potency (JEG-3) | Potency (OV90) | Potency (PA-1) | Potency (SKOV3) | Potency (Tov-21-G) | Potency (Tov112D)

Cc1ccc(N)cc1O
inactive: Potency (Es-2) | Potency (HeLa) | Potency (Hek293T) | Potency (astro) | max response [1] 0.897% | outcome [2]
active: Potency (UISO) 24.3 µM | Potency (WaGa) 6.11 µM

CCOCCOC(=O)/C=C/c1ccc(OC)cc1
inactive: Potency (UISO) | Potency (WaGa) | Potency (C33A) | Potency (CAOV3) | Potency (CASKI) | Potency (Es-2) | Potency (HeLa) | Potency (Hek293T) | Potency (JEG-3) | Potency (OV90) | Potency (PA-1) | Potency (SKOV3) | Potency (Tov-21-G) | Potency (Tov112D)

CC(C)C[C@H](CC(=O)NO)C(=O)N[C@H](C(=O)N[C@@H](C)C(=O)NCCN)C(C)(C)C
inactive: outcome (NIH3T3) inactive [at 9.27 µM] | activity change, negative = cytotoxicity (C33A) 18.9% [at 11.6 µM] | activity change, negative = cytotoxicity (CASKI) 5.02% [at 11.6 µM] | activity change, negative = cytotoxicity (Es-2) 10.1% [at 11.6 µM] | activity change, negative = cytotoxicity (HeLa) 11.1% [at 11.6 µM] | activity change, negative = cytotoxicity (Hek293T) 15.9% [at 11.6 µM] | activity change, negative = cytotoxicity (JEG-3) 0.977% [at 11.6 µM] | activity change, negative = cytotoxicity (OV90) 19.6% [at 11.6 µM] | activity change, negative = cytotoxicity (PA-1) 8.02% [at 11.6 µM] | activity change, negative = cytotoxicity (SKOV3) 0% [at 11.6 µM] | activity change, negative = cytotoxicity (Tov-21-G) 7.8% [at 11.6 µM] | activity change, negative = cytotoxicity (Tov112D) -2.79% [at 11.6 µM]

CC(C)=CCC[C@](C)(O)[C@H]1CC[C@]2(C)[C@@H]1[C@H](O)CC1[C@@]3(C)CC[C@H](O)C(C)(C)[C@@H]3[C@@H](O[C@@H]3O[C@H](CO)[C@@H](O)[C@H](O)[C@H]3O[C@@H]3O[C@H](CO)[C@@H](O)[C@H](O)[C@H]3O)C[C@]12C (some centres undefined)
inactive: outcome (NIH3T3) inactive [at 17.4 µM] | Potency (C33A) | Potency (CASKI) | Potency (Es-2) | Potency (HeLa) | Potency (Hek293T) | Potency (JEG-3) | Potency (OV90) | Potency (PA-1) | Potency (SKOV3) | Potency (Tov-21-G) | Potency (Tov112D)

C=C1C[C@]23C[C@H]1CC[C@H]2C1=C[C@H]2OC(=O)[C@@](C)([C@H]1[C@@H]3C(=O)O)[C@H]2O
inactive: Potency (C33A) | Potency (CAOV3) | Potency (CASKI) | Potency (Es-2) | Potency (HeLa) | Potency (Hek293T) | Potency (JEG-3) | Potency (OV90) | Potency (PA-1) | Potency (SKOV3) | Potency (Tov-21-G) | Potency (Tov112D)

C[C@]12C[C@@H](O)[C@@H]3C[C@@]1(O[C@@H]1O[C@H](CO)[C@@H](O)[C@H](O)[C@H]1O)[C@]3(COC(=O)c1ccccc1)C(=O)O2
inactive: outcome (NIH3T3) inactive [at 17.4 µM] | Potency (C33A) | Potency (CASKI) | Potency (Es-2) | Potency (HeLa) | Potency (Hek293T) | Potency (JEG-3) | Potency (OV90) | Potency (PA-1) | Potency (SKOV3) | Potency (Tov-21-G) | Potency (Tov112D)

O=C(O)c1ccccc1NC(=O)N1CCC(c2ccccc2C(F)(F)F)CC1
inactive: outcome (NIH3T3) | Potency (C33A) | Potency (CAOV3) | Potency (CASKI) | Potency (Es-2) | Potency (HeLa) | Potency (Hek293T) | Potency (JEG-3) | Potency (OV90) | Potency (PA-1) | Potency (Tov-21-G) | Potency (Tov112D)

CC(=O)C1=CCC2C3CCC4CC(O[C@@H]5O[C@H](CO)[C@@H](O[C@@H]6O[C@@H](C)[C@H](O)[C@@H](O)[C@H]6O)[C@H](O)[C@H]5O[C@@H]5O[C@H](CO)[C@@H](O)[C@H](O)[C@H]5O)CCC4(C)C3CCC12C (some centres undefined)
inactive: Potency (C33A) | Potency (CAOV3) | Potency (CASKI) | Potency (Es-2) | Potency (HeLa) | Potency (Hek293T) | Potency (JEG-3) | Potency (OV90) | Potency (PA-1) | Potency (SKOV3) | Potency (Tov-21-G) | Potency (Tov112D)
